# Laboratory results: the supplement of paper PMC8253809
# Several values for one entry are separate records, joined by “and”; a condition that tells them apart may be missing. Equal entries are not always repeated.
# Tested on: HGGX6 (H3.3 G34R paediatric high-grade glioma line)
# Test: growth inhibition (% activity, log2 RLU normalised to DMSO / staurosporine); higher = more growth inhibition
# Settings: 33 µM
# Method in brief: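 In triplicate, pHGG cell lines and H9-derived neural stem cells were treated for 7 days at 37 °C, 5% CO2 with approved drugs at a single final concentration of about 33 μM, added by pin tool. CellTiter-Glo luminescence, after log2 transformation, was normalised on each plate to % activity between solvent and positive control wells. Growth inhibition is reported as the median across replicates.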
row,SMILES,growth inhibition
1,N=C(N)c1ccc(OCCCCCOc2ccc(C(=N)N)cc2)cc1,20.2%
2,Cc1c(-c2ccccc2)oc2c(C(=O)OCCN3CCCCC3)cccc2c1=O,0.269%
3,O=P(O)(O)C(Cl)(Cl)P(=O)(O)O,-0.402%
4,CCOC(=O)c1c(CSc2ccccc2)n(C)c2cc(Br)c(O)c(CN(C)C)c12,-2.62%
5,O=C(O)c1cc(=O)c2ccccc2o1,-1.13%
6,O=C(Nc1cccc2c(=O)cc(-c3nnn[nH]3)oc12)c1ccc(OCCCCc2ccccc2)cc1,-2.27%
7,CC(C(=O)O)c1cccc(Oc2ccccc2)c1 (centres undefined),2.03% and -0.313%
8,CC(C[N+](C)(C)C)OC(N)=O (centres undefined),-2.06%
9,CC1(C)O[C@@H]2C[C@H]3[C@@H]4C[C@H](F)C5=CC(=O)C=C[C@]5(C)[C@@]4(F)[C@@H](O)C[C@]3(C)[C@]2(C(=O)CO)O1,3.53%
10,CC(=O)OCC(=O)[C@@]1(O)CC[C@H]2[C@@H]3CCC4=CC(=O)CC[C@]4(C)[C@H]3C(=O)C[C@@]21C,-4.47%
11,C[C@@]12C[C@@]3(O)O[C@@H](O1)[C@]1(COC(=O)c4ccccc4)[C@H]3C[C@@]12O[C@@H]1O[C@H](CO)[C@@H](O)[C@H](O)[C@H]1O,1.84%
12,Cc1ccc(-n2[nH]c(C)c(N=Nc3cccc(-c4cccc(C(=O)O)c4)c3O)c2=O)cc1C,-2.27%
13,CCOC(=O)c1ccc(C#Cc2ccc3c(c2)C(C)(C)CCS3)nc1,6.5%
14,CN1C(C(=O)Nc2ccccn2)=C(O)c2sc(Cl)cc2S1(=O)=O,-0.605%
15,CC[C@H]1OC(=O)[C@H](C)[C@@H](O[C@H]2C[C@@](C)(OC)[C@@H](O)[C@H](C)O2)[C@H](C)[C@@H](O[C@@H]2O[C@H](C)C[C@H](N(C)C)[C@H]2O)[C@](C)(O)C[C@@H](C)C(=O)[C@H](C)[C@@H](O)[C@]1(C)O,-0.333%
16,Clc1ccccc1CN1CCc2sccc2C1,0.755%
17,CC(C)OC(=O)C(C)(C)Oc1ccc(C(=O)c2ccc(Cl)cc2)cc1,-3.05%
18,Clc1ccc(C(c2ccccc2Cl)C(Cl)Cl)cc1 (centres undefined),-0.0252%
19,C=CCNC(N)=S,1.43%
20,Clc1cccc(Cl)c1NC1=NCCN1,0.951%

row,SMILES,growth inhibition
1,CC(C)(C)CC(C)(C)c1ccc(OCCOCC[N+](C)(C)Cc2ccccc2)cc1,43.9%
2,CN(C)CCCN1c2ccccc2CCc2ccc(Cl)cc21,0.658%
3,O=C(NCCN1CCOCC1)c1ccc(Cl)cc1,-0.698%
4,Cc1onc(-c2c(Cl)cccc2Cl)c1C(=O)N[C@@H]1C(=O)N2[C@@H]1SC(C)(C)[C@@H]2C(=O)O,1.63%
5,C[C@](N)(Cc1ccc(O)c(O)c1)C(=O)O,-1.03%
6,CN(C)CCCC1(c2ccc(F)cc2)OCc2cc(C#N)ccc21 (centres undefined),3.21%
7,CNCCC(Oc1ccc(C(F)(F)F)cc1)c1ccccc1 (centres undefined),0.48%
8,O=C([O-])C(O)[C@H](O)[C@@H](O)[C@H](O)[C@H](O)CO.O=C([O-])C(O)[C@H](O)[C@@H](O)[C@H](O)[C@H](O)CO.[Ca+2] (some centres undefined),1.87%
9,Cc1c(C(=O)NN2CCCCC2)nn(-c2ccc(Cl)cc2Cl)c1-c1ccc(Cl)cc1,-2.08%
10,CC(=O)N1CCN(c2ccc(OCC3COC(Cn4ccnc4)(c4ccc(Cl)cc4Cl)O3)cc2)CC1 (centres undefined),9.98%
11,CC(C)(Oc1ccc(CCNC(=O)c2ccc(Cl)cc2)cc1)C(=O)O,1.74%
12,O=C1[C@@H]2[C@H]3CC[C@H](C3)[C@@H]2C(=O)N1C[C@@H]1CCCC[C@H]1CN1CCN(c2nsc3ccccc23)CC1,1.59%
13,CC(C)(Oc1ccc(Cl)cc1)C(=O)O,-2.21%
14,Cc1cc(C)nc(NS(=O)(=O)c2ccc(N)cc2)n1,-2.24%
15,Cc1cnc(NC(=O)C2=C(O)c3ccccc3S(=O)(=O)N2C)s1,-2.36%
16,CNC(=O)c1ccc(N2C(=S)N(c3ccc(C#N)c(C(F)(F)F)c3)C(=O)C2(C)C)cc1F,1.33%
17,COc1cc2c(cc1Cc1cccc(Cl)c1F)c(=O)c(C(=O)O)cn2[C@H](CO)C(C)C,0.0329%
18,C=C1CC[C@H](O)C/C1=C/C=C1\CCC[C@]2(C)[C@@H]([C@H](C)/C=C/[C@H](C)C(C)C)CC[C@@H]12,4.35%
19,CC(C)(C)c1ccc(C(O)CCCN2CCC(C(O)(c3ccccc3)c3ccccc3)CC2)cc1 (centres undefined),1.58%
